The subject of this test is PPARg:RXRa 30nM:10nM, anti-RXR (NR concentration 30 nM, RXRa partner concentration 10 nM). The test is described as follows: PBM binding z-score (relative to random genomic background probes); higher = stronger binding; sequences stand for … in GC…GCGATTGACAGCGTAGAATGAAGG
Put shortly:
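Probes were double-stranded and carried 34-nt variable regions with direct-repeat seeds, single-nucleotide variants, half-site ablations and random human genomic background sequences, printed on custom Agilent 4×180K protein-binding microarrays. Arrays were incubated 1 h with ligand-free nuclear receptor dimers in PBS pH 7.4, 2% milk, 0.02% Triton X-100, 1 mM DTT, 0.2 mg/mL BSA and 0.4 mg/ml salmon testes DNA. Antibodies against each partner (one per run) detected binding, and scanned fluorescence was regression-normalized. Binding z-scores use the random background probes as reference.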
For GCAGACAGGTGAAACGCAGATAACTCAGGGTGGC, the PBM binding z-score was -0.367.

Sequence AGAATGAGGTTAAGATCACGGAAACAGAATACAT registered a PBM binding z-score of 1.17. The figure for ATCGAAAGGTCGTAGGTGAGTATACCCACCCGAA is 1.68; for CCTATTAGTCGACCATAAGGGCAACCGAAGCTCG it is -0.22; for ACAGACAGGTGATGGAGGTAACTCAGGCTATCAT it is -0.252. On to TCTAGCAGGCCAGAGGGTCACTCCAGAGGTACGG, for which the PBM binding z-score came to 1.72.

In turn, AGAACTAGGGCACGCTGAGTTGATAGCAGAGTAG came in with a PBM binding z-score of 1.85. CGTCAAAGTTCAAGGTAACTTAACAGAAAGCAGC registered a PBM binding z-score of 1.81. In turn, CCTAGCAGGCCAAACTGGGTCACTCAAGGCTTGA displayed a PBM binding z-score of -0.348.

As to TAAATGAGGTTATAAGATCAGGGAACGTTGCAAA, the PBM binding z-score was 2.19. With CCTACTGGGCCACGAAAGGTCATTAATTCAGTGA, the PBM binding z-score is 1.99. For the sequence GCTGCTAGGTCAACTGATGGACAGCTAAAGCTCG, the PBM binding z-score turned out to be 0.269.

The sequence AATCGGAGGACAAAGGTCAGAGCTACGCCAGTGA showed a PBM binding z-score of 6.45. Sequence TCGAGTAGGTTAGTCGGGGCATTCAGCCAACATA registered a PBM binding z-score of 0.435. With TCATATAGGTAAACAGGTGAAATTCCGTAAGTTA, the PBM binding z-score is 4.19. CGAACTAGGTCATCCAGGACAGTGAGTACATTGA yielded a PBM binding z-score of 3.99. For the sequence ATACCAAGGTGATCGTGAGGTCGCTGATACTAAC, the PBM binding z-score was -0.172.

TCGAGTAGGTTCGTCGGGGCATTCAGCCAACATA yielded a PBM binding z-score of 0.955.

TAGCCTAGGTCAGATAGGGCCAGTATACGCTATA came in with a PBM binding z-score of -0.0576. Consider CAAACTAGGTCACCGGAAGGTCACAGTCCGCATG, for which the PBM binding z-score is 6.06.

Regarding CACACTAGGTCAAGGTCAAAGTCGGTTTGTGCCA, the PBM binding z-score was determined as 5.6.

ACTATTAGTTGAGACGAGGGCAACCAATAGGTTG displayed a PBM binding z-score of 0.235.

The values are drawn from the supplement of paper PMC6555819.
